Screens: PubChem BioAssay, several laboratories
RAD52 inh: blocks human RAD52 DNA annealing. hit rate 0.46% among 360,000. inhibition, % at 18.7 µM. recombinant RAD52 DNA annealing, FRET fluorescence. P43351;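 active = every replicate showing at least 50% inhibition; inconclusive = mean inhibition at least 50% but not in every replicate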
miR-122 sensor: inhibitors of miR-122 in Huh7 cells; Huh7 miR-122 Renilla luciferase sensor, 48 h; neutral wells = 0, positive control = 100; activation (reporter increase), % at 12.5 µM; hit rate 0.3% among 340,000; AID 602342;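 active = mean replicate activation score at least 90 and every replicate individually at or above 90; inconclusive = only one of the two criteria met; inactive = neither criterion met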;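 note: higher luciferase means less miR-122 activity so hits act as miR-122 inhibitors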
FID counter: counter-screen for HCV NS3 helicase inhibitors: DNA intercalator displacement. DNA fluorescent intercalator displacement, fluorescence. inhibition, % at 7.9 µM. AID 1845. hit rate 0.17% among 290,000; in the data active = inhibition above about 37%;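 note: 0% = vehicle and 100% = reference compound; higher means more ethidium bromide displaced from hairpin DNA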
RAD54 inh: RAD54 (human) branch migration inhibition | RAD54 Holliday junction branch migration, FAM/BHQ fluorescence | inhibition, % at 10.4 µM | hit rate 0.14% among 360,000 | Q92698 | AID 602329;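 active = mean normalized replicate activity at least 40 and at least half of replicates scoring 40 or more; inconclusive = only one of the two criteria met; inactive = mean below 40 and under half of replicates reaching 40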;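 note: 0% = median of neutral control wells and 100% = median of positive control wells; inhibitors cause a drop in the FAM fluorescence signal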
Target sequence (Q92698 whole entry, looked up): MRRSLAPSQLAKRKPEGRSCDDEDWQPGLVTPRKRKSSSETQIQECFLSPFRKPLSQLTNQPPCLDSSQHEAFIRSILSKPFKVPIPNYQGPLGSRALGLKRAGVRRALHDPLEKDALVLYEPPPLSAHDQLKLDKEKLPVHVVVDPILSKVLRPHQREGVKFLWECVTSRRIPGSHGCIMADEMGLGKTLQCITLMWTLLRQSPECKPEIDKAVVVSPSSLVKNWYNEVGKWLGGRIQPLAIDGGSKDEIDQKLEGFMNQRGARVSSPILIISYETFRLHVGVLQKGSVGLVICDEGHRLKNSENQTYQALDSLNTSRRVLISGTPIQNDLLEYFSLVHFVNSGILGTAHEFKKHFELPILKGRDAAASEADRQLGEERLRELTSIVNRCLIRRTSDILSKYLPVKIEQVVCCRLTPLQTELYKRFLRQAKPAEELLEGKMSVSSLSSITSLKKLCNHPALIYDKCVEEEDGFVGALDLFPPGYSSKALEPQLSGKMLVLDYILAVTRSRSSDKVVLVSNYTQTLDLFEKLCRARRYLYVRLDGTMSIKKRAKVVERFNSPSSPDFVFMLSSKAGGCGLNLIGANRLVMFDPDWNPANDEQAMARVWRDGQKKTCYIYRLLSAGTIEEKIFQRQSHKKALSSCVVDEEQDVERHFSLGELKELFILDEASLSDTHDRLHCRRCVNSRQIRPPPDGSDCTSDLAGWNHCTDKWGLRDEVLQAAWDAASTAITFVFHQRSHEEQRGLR
Glyco luc inh: blocks N-linked glycosylation in D54 reporter cells. D54 ERlucT glycosylation luciferase reporter, 24 h; percent of 100 nM tunicamycin response. reporter increase, % at 12.5 µM. hit rate 0.23% among 360,000. AID 588692;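 active = mean luciferase reporter signal, scaled so untreated is 0 and the glycosylation-blocking control 100, at or above a set limit in every replicate; inconclusive = mean reaches the limit but not every replicate does; inactive = mean below the limit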;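 note: luciferase carries N-glycosylation sites so blocking glycosylation raises the light; 0% = median of neutral control wells and 100% = median of 100 nM tunicamycin wells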
NRP1-CendR mod: NRP-1/CendR interaction modulation; O14786; FAM-RPARPAR peptide binding to NRP-1, fluorescence polarization; inhibition, % at 25 µM; hit rate 0.85% among 360,000; AID 602438;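 active = inhibition or corrected inhibition above about 18%, plus a signal ratio from 0.5 to 1.5, limit read from the data, passing the limit was not always enough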
Rad54 DNA ctr: counter-screen for Rad54 inhibitors: DNA binding compounds; shares compounds with RAD54 inh; Acridine orange-DNA displacement, fluorescence polarization, 20 min; AC50, µM (doses to about 35 µM), for the others: at the highest dose activity change, negative = DNA binding; hit rate 8% among 460;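 active = signal drop giving an AC50 within twice the top valid tested concentration of each sample, actives reach about 35 µM in these data; inactive = activity opposite to expected, plus the rest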;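 note: polarization loss reports compound binding to salmon sperm DNA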
* = called active by the depositor; i = inactive; ? = inconclusive; / = no result shown; [ ] = dose if it differs, or a comment. Only some compounds are listed: those with a hit (about 1.5% of all), similar ones and a draw of the others.

SMILES	RAD52 inh	miR-122 sensor	FID counter	RAD54 inh	Glyco luc inh	NRP1-CendR mod	Rad54 DNA ctr
CCOC(=O)C1CCCN(C(=O)c2cc(-c3ccc(F)cc3)nc3ccccc23)C1 (configuration not stated)	-8	10	-34	6	1	7	/
C[C@@H]1CN([C@@H](C)CO)C(=O)c2cc(C#CC3CCCC3)cnc2O[C@@H]1CN(C)C(=O)C1CC1	12	/	/	/	/	/	/
O=C(c1ccc(S(=O)(=O)N2CCOCC2)cc1)N1CCc2ccccc2C1	/	-7	-30	6	-1	-2	/
CCN(CC)CCN(C(=O)C1=COCCO1)c1nc2ccc(C)cc2s1	19	-4	15	14	1	-9	/
Cc1cc(C)c2nc(C)cc(Nc3ccc(C(=O)NCCO)cc3)c2c1	6	3	4	50*	3	-2	-22%
CC(C)C[C@H](NC(=O)c1nc[nH]c1C(=O)N[C@@H](CCCCN)C(=O)OC(C)(C)C)C(=O)OC(C)(C)C	/	-1	/	15	-3	-4	/
Cc1nc(Nc2ccncc2)c2oc3ccccc3c2n1	40	-8	17	/	-8	-8	/
COc1ccc(N2C(=O)CSC23CCCCC3)cc1	/	-4	-17	?	1	14	-9%
O=C(c1ccccc1)c1ccc(OCCCCN2CCCCC2)cc1	-5	6	9	-3	-1	12	/
C[C@H]1CN([C@@H](C)CO)C(=O)CCCn2cc(nn2)CO[C@H]1CN(C)C(=O)CCCN(C)C	2	10[16.7 µM]	/	-1	/	/	/
CC1CCCC(NS(=O)(=O)c2ccc3c(c2)OCCO3)C1C (configuration not stated)	/	?	-18	-1	-3	7	/
Cc1ccc(S(=O)(=O)/N=C2\C=C(Nc3ccc(O)cc3)C(=O)c3ccccc32)cc1	/	-5	/	-1	-23	10	/
OC[C@@H]1[C@@H](c2ccc(/C=C/c3ccccc3)cc2)[C@H]2CN(Cc3cccnc3)CCCCN12	44	4[16.7 µM]	/	5	/	/	/
COc1ccc(NC(=O)Nc2ccc3c(c2)CC(=O)N([C@@H](C)CO)C[C@H](C)[C@@H](CN(C)C(=O)NC(C)C)O3)cc1	-1	29[16.7 µM]	/	-8	/	/	/
O=C(Nc1ccccc1)c1cc(S(=O)(=O)N2CCOCC2)cs1	/	43	-1	?	1	-2	-3%
CC(=O)Nc1ccc2c(c1)C(=O)N(C)[C@@H]1CC[C@@H](CC(=O)NCC3CC3)O[C@H]1CO2	-7	5[16.7 µM]	/	-8	/	/	/
Cc1cc(N2CCN(c3ccccc3)CC2)nc2ccccc12	-3	13	-9	4	-2	-3	/
C[C@@H]1CCCCO[C@H](CN(C)S(=O)(=O)c2ccc(Cl)cc2)[C@H](C)CN([C@@H](C)CO)C(=O)c2cc(NS(C)(=O)=O)ccc2O1	-22	5[16.7 µM]	/	0	/	/	/
Cc1cccc2cc3c(N)c(C#N)sc3nc12	/	-2	0	71*	11	-14	2%
COCC(=O)N1CC(=O)N2[C@@H](CO)[C@@H](c3ccc(C#CC4CC4)cc3)[C@@H]2C1	7	/	/	/	/	/	/
CC#CC#Cc1cccc(=O)o1	-5	0	-3	0	36*	-4	/
CCOc1ccc(NS(=O)(=O)c2ccc(NC(=S)NC(=O)CC(C)C)cc2)cc1	/	166*	-2	/	-3	-5	/
CCN(CC)CCCNc1nc2cc(OC)c(OC)cc2c2nc(-c3cccnc3)nn12	/	-6	24	115*	11	0	-8%
CCN(CC)CCCNc1nc2cc(OC)c(OC)cc2c2nc(-c3ccccc3)nn12	/	14	50*	106*	41*	1	0%
O=C(c1cc2ncc(CCCl)cn2n1)N1CCCCCC1	/	/	-8	/	1	-2	/
SMILES	RAD52 inh	miR-122 sensor	FID counter	RAD54 inh	Glyco luc inh	NRP1-CendR mod	Rad54 DNA ctr
COC(=O)c1ccc(NS(=O)(=O)c2ccc(OC)cc2)cc1	-13	13	-4	-1	1	12	/
CO[C@H]1CN(C)C(=O)c2ccc(NS(C)(=O)=O)cc2OC[C@H](C)N(C(=O)NC(C)C)C[C@@H]1C	-3	/	/	/	/	/	/
O=c1c2ccccc2oc2ccc(NCCCN3CCOCC3)cc12	-4	-3	14	?	-5	-3	18%
CC(C)N1CCc2c(sc(NC(=O)c3cc(-c4cccs4)nc4ccccc34)c2C(N)=O)C1	/	1	5	78*	-5	-252	/
COc1cccc(-c2nc(N3CCN(Cc4ccccc4)CC3)c3ccccc3n2)c1O	-13	62	0	64*	-1	4	-1%
C[C@@H]1CN([C@@H](C)CO)C(=O)c2cccc(NC(=O)NC3CCCCC3)c2O[C@@H]1CN(C)C(=O)NC1CCCCC1	19	-6[16.7 µM]	/	5	/	/	/
CC(C)NC(=O)N1CC2(C1)[C@H](c1ccccc1)[C@@H](CO)N2C(=O)C1CCCCC1	-12	/	/	/	/	/	/
CCN(CC)CCCNc1nc(-c2ccccc2)nc2ccccc12	/	3	57*	85*	8	3	-8%
CCCc1cn(CC[C@H]2CC[C@@H](NC(=O)Cc3cccnc3)[C@@H](CO)O2)nn1	-14	/	/	2	/	/	/
C[C@H](CO)N1C[C@H](C)[C@@H](CN(C)C(=O)Nc2ccc(C(F)(F)F)cc2)Oc2ncc(-c3cccnc3)cc2C1=O	8	-6[16.7 µM]	/	-5	/	/	/
Cc1cc(OC(=O)c2ccccc2C)c([N+](=O)[O-])c(=O)[nH]1	-11	-3	1	3	0	34*	/
COc1cccc(C(=O)Nc2ccccc2C(=O)N2CCCC2)c1	/	-30	0	2	0	3	/
COc1ccccc1Nc1nc(NCC2CCCO2)c2ccccc2n1 (configuration not stated)	-2	0	17	67*	-3	2	-10%
COc1ccc(CCNC(=O)c2cc3c(=O)n4cccc(C)c4nc3n(CCCN3CCOCC3)c2=N)cc1	-12	/	54*	59*	0	11	-12%
CCC1=NN(C(=O)c2ccccc2Br)C(O)(c2ccc(Br)cc2)C1 (configuration not stated)	-16	/	-27	1	-4	-17	/
C[C@@H]1CN([C@H](C)CO)C(=O)Cc2cc(NS(=O)(=O)c3cccs3)ccc2O[C@@H]1CN(C)C(=O)Nc1cccc2ccccc12	/	7[16.7 µM]	/	-3	/	/	/
CC(=O)Nc1sc2c(c1-c1nc3ccccc3s1)CN(C(C)C)CC2	i	-4	/	67*	-15	143	17µM*
COc1ccc(-c2cc(C(F)(F)F)c3c(N)c(C(=O)NCCSC)sc3n2)cc1	i	14	-32	-46	2	-38	/
O=C(c1ccc(F)cc1)N1CCCCN2[C@@H](CO)[C@H](c3ccc(-c4ccc(F)cc4)cc3)[C@@H]2C1	38	8[16.7 µM]	/	4	/	/	/
Cc1noc(C)c1S(=O)(=O)N(C)C[C@@H]1Oc2ccc(NS(=O)(=O)c3ccc(F)cc3)cc2CC(=O)N([C@@H](C)CO)C[C@@H]1C	1	-1[16.7 µM]	/	/	/	/	/
